This passage reports Potency results from PubChem BioAssay AID1508622 (National Center for Advancing Translational Sciences (NCATS), 2021).

Calls of active or inactive are those of the source. Entries that show only a call come without a potency. Calls come from the whole dose curve; as a rule, active = well fitted activation curve with a large enough effect; inconclusive = small, poorly fitted or top-dose-only effect; inactive = no such curve, though single readings can be large or run the other way.
Potency is the fitted concentration of half-maximal effect.

A short description of the experiment: Confirmatory qHTS for Identification of Small Molecule Activators of Huntingtin-Antisense Promoter Activity. Conditions: HEK293 HTT-AS promoter firefly luciferase reporter, 24 h; series mostly up to 57.5 µM. From the text: Assay Provider: Russell L. Margolis M.D.
Department Neurology, Johns Hopkins University School of Medicine, Baltimore, MD
Huntington's Disease (HD) is a neurodegenerative disorder caused by a CAG repeat expansion in exon 1 of huntingtin (HTT). While there are currently no disease-modifying treatments for HD, recent efforts have focused on development of nucleotide-based therapeutics to lower HTT expression. As an alternative to siRNA or oligonucleotide methods, we hypothesized that suppression of HTT expression might be accomplished by small molecules that either (1) directly decrease HTT expression by suppressing HTT promoter activity or (2) indirectly decrease HTT expression by increasing the promoter activity of HTT-AS, the gene antisense to HTT that appears to inhibit expression of HTT.
We developed and employed a high throughput screen for modifiers of HTT and HTT-AS promoter activity using luminescent reporter HEK293 cells; of the 52,041 compounds tested, we identified 898 replicable hits. We used a rigorous stepwise approach to assess compound toxicity and the capacity of the compounds to specifically lower huntingtin protein in 5 different cell lines, including HEK293 cells, HD lymphoblastoid cells, mouse primary neurons, HD iPSCs differentiated into cortical-like neurons, and HD hESCs. We found no compounds which were able to lower huntingtin without lowering cell viability in all assays, though the potential efficacy of a few compounds at non-toxic doses could not be excluded.
SEQUENCE No. (1, 2, 3, etc.); […] (e.g., Cells, Incubation, Reagent, etc.); VALUE and DESCRIPTION.
1; Reagent; 4 uL; 2,500 Hek293 luciferase reporter cells per wells
3; Compound; 23 nL; Control inhibitor / compound library
5; Reagent; 2.5 uL; Firefly Luc reagent; Dual-Glo Luciferase Reporter Assay System (Promega)
6; Time; 10 min; room temperature incubation
7; Detection; Luminescence; FLuc
NOTES (numbers refer to sequence above)
1; High-throughput screening, measuring luminescence from a Hek293 luciferase reporter, was performed in 1,536 well white-walled tissue-culture treated plates. 2,500 cells were plated in 4 uL of Opti-MEM per well using a Multidrop Combi Reagent Dispenser (ThermoFisher).
2; Assay plates were cultured for 24 hours.
3; Control inhibitor (PTC124; final concentration of 50 uM) and compound library (at final concentrations of 460 nM - 57.5 uM) were added to the assay plate using the Kalypsis Pintool Robotic System equipped with 1536 pinheads.
4; Cells were then incubated for 24 hours at 37C prior to luminescence measurements.
5; In all cases, luminescence was measured using the Dual-Glo Luciferase Reporter Assay System (Promega) following the manufacturer's instructions.
6; Room temperature incubation.
7; Luminescence signal was obtained using the PerkinElmer ViewLux plate reader. Results were normalized to vehicle control (0% activity) and zero RLU (-100% activity).
A general note: Quantitative high-throughput screening tests each substance at several concentrations.
Regarding `CCOC(=O)c1ccc(CN(Cc2ccc(C)cc2)S(=O)(=O)c2ccc(NC(C)=O)cc2)cc1`, the Potency result was “inactive”. The entry for `COc1ccc(-c2nc3sc(CCNS(=O)(=O)c4ccc(F)c(C)c4)c(C)n3n2)cc1` is “inactive”. The same measure for `CCOc1ccccc1CNC(=O)c1cc2c(=O)n(Cc3ccccc3)ccc2nc1C`: “inactive”; for `CCCCN1CC(c2nc3ccccc3n2CCCCOc2ccccc2C)CC1=O` (stereo not given): “inactive”.

Regarding `Cc1ccc(NC(=O)c2c(Nc3ccccc3C)sc(C(=O)c3ccccc3)c2N)cc1`, the Potency result is “inactive”. The same measure for `O=c1[nH]c2ccc(NCc3ccc(-c4ccccc4)o3)cc2[nH]1`: “inactive”; for `O=C(NCC(c1ccc2c(c1)OCO2)N1CCN(c2ccccc2)CC1)c1ccc(F)c(F)c1` (stereo not given): “inactive”.

Turning to `CCc1ccc(NC(=O)C2CCCN(S(=O)(=O)c3ccc(F)cc3)C2)cc1` (stereo not given), the Potency entry was “inactive”. The same measure for `Cc1ccc(-c2c(C)n3c4c(=O)n(C)c(=O)n(C)c4nc3n2CCO)cc1`: “inactive”; for `O=C(CSc1nc(-c2ccc(F)cc2)[nH]c1-c1ccccc1)Nc1ccccc1`: “inactive”; for `Cc1ccc(CNC(=O)c2ccc(CSc3nc4ccncc4n3Cc3ccc(C)cc3)cc2)cc1`: “inactive”. The same measure for `COc1ccccc1N1CCN(S(=O)(=O)c2ccc(F)c(C(=O)Nc3ccc(Cl)cc3C(F)(F)F)c2)CC1`: “inactive”; for `COc1cc(OC)c(OC)cc1/C=C/c1nc2cc3ccccc3cc2c(=O)n1-c1ccc(F)c(Cl)c1`: “inactive”; for `COc1ccc2sc(N(Cc3cccnc3)C(=O)c3ccc4c(c3)OCCO4)nc2c1`: “inactive”. The same measure for `Cc1cc(Nc2sc(C(=O)c3ccc(F)cc3)c(N)c2C(=O)Nc2ccc(F)cc2)ccc1Cl`: “inactive”; for `CCCc1ccc(C2Sc3ccccc3NC3=C2C(=O)c2ccccc23)cc1` (stereo not given): “inactive”; for `O=C(NCc1ccc(F)cc1)C1CCN(C(=O)c2ccc(-n3ccc4ccccc43)s2)CC1`: “inactive”. In the case of `CCOc1ccc(-c2nc(CSCC(=O)NCCc3ccccc3)c(C)o2)cc1`, the Potency entry was “inactive”.

Turning to `COc1cc(OC)cc(C(=O)Oc2c(Sc3ccccc3)c(C)nn2C(C)(C)C)c1`, the Potency result is “inactive”.

`O=C(Nc1ccc(F)cc1F)N1CCN(c2ccc(Cl)c(Cl)c2)CC1`: the Potency result is “inactive”. The same measure for `Cc1cccc(S(=O)(=O)Nc2cccc(-c3ccc(N4CCCCC4)nn3)c2)c1`: 2.39 µM (active). The entry for `CCN1C(=O)c2ccccc2Sc2ccc(NC(=O)c3ccc(C)c(F)c3)cc21` is “inactive”. The entry for `Cc1oc(-c2ccc(C(=O)NCc3ccccc3Cl)cc2)nc1CN1CCc2ccccc21` is “inactive”; for `COc1ccc(N2CCN(C(CNC(=O)c3ccc(C)cc3)c3ccc4c(c3)OCO4)CC2)cc1` (stereo not given) it is “inactive”.

Turning to `Cc1ccccc1CN1CCc2nc(N3CCN(c4ccccn4)CC3)ncc2C1`, the Potency result was “inactive”.

Take `CCOc1ccccc1CNC(=O)c1ccc2nc(Cc3ccc(OC)cc3)oc2c1`: the Potency entry was “inactive”. The same measure for `CCc1ccc(NC(=O)c2ccc(F)c(S(=O)(=O)N3CCC4(CC3)OCCO4)c2)cc1`: “inactive”. The same measure for `CC(=O)N1CCCc2cc(S(=O)(=O)N3CCN(c4ccc(F)cc4)CC3)ccc21`: “inactive”.

On to `Cc1ccc2nc(CSc3nnc(NC(=O)COc4ccccc4)s3)cc(=O)n2c1`, for which the Potency entry was “inactive”.

Turning to `Cc1ccc(C(=O)Nc2ccc(F)cc2)cc1S(=O)(=O)N1CCCCCC1`, the Potency entry is “inactive”.

On to `COc1ccc(NC(=O)C(=O)NCC(c2cccnc2)N2CCc3ccccc3C2)cc1` (stereo not given), for which the Potency result is “inactive”. The entry for `CCn1c(=O)n(CC)c2cc(N3CCCCC3)c(NC(=O)Nc3cc(Cl)ccc3OC)cc21` is “inactive”; for `Cc1ccc(S(=O)(=O)n2nc(-c3ccccc3)nc2NCc2ccccc2Cl)cc1` it is “inactive”; for `COc1ccc(NC(=O)c2ccc(-c3nc(CSc4ccccc4)c(C)o3)cc2)cc1OC` it is “inactive”. On to `CC(C)[C@H](CO)Nc1nc(Nc2ccc(C(=O)O)c(Cl)c2)c2ncn(C(C)C)c2n1`, for which the Potency result is “inactive”. As to `Cc1nc2sccn2c(=O)c1S(=O)(=O)Nc1ccc(N2CCOCC2)c(Cl)c1`, the Potency entry was “inactive”.

For the compound `CN(C)c1ccc(Nc2nc(N)n(C(=O)c3c(F)cccc3F)n2)cc1`, the Potency is 30.1 µM (active).

Turning to `Cc1ccccc1CNC(=O)c1ccc(-c2nc(CS(=O)(=O)c3ccccc3)c(C)o2)cc1`, the Potency result was “inactive”.

`CCc1nnc2n1N(C(C)=O)C(c1ccc(C(C)(C)C)cc1)=C(C(C)=O)S2`: the Potency entry is “inactive”. The entry for `O=C(NCCn1cc(SCc2ccccc2)c2ccccc21)c1cccs1` is “inactive”.
